Data taken from PubChem BioAssay (NCI).
The panel holds about 83,000 compounds, 20% with a hit somewhere; the sample as a whole holds those more often.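 Step 1: grow cells in 96-well plates. Step 2: add test compound at a single concentration. Step 3: incubate 48 h. Step 4: record percent growth.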

Legend:
Assay in all cases: NCI-60 one-dose screen, 48 h (100 = growth as untreated, 0 = no growth, -100 = all killed)
Conditions in all cases: 10 µM unless noted; active = growth percent below 10; inactive = the rest
NCI-H23 lung = test system: NCI-H23 lung
NCI-H226 lung = test system: NCI-H226 lung
NCI-H322M lung = test system: NCI-H322M lung
HOP-62 NSCLC = test system: HOP-62 NSCLC
NCI-H460 lung = test system: NCI-H460 lung
HOP-92 NSCLC = test system: HOP-92 NSCLC
A549/ATCC NSCLC = test system: A549/ATCC NSCLC
786-0 renal = test system: 786-0 renal
COLO 205 colon = test system: COLO 205 colon

Measured: growth

O=C1CSC(c2ccccc2O)N1c1nnc(Cn2ccnc2)o1 (centres undefined)
inactive: NCI-H23 lung 67.9% | NCI-H226 lung 91.4% | NCI-H322M lung 69.6% | HOP-62 NSCLC 67.2% | NCI-H460 lung 34.8% | HOP-92 NSCLC 69.1% | A549/ATCC NSCLC 66.5% | 786-0 renal 59.1% | COLO 205 colon 92.6%

CC1(C)CC2(C)CC(=O)C1C(C(=O)O)C2C(=O)O (centres undefined)
inactive: NCI-H23 lung 106% | NCI-H226 lung 107% | NCI-H322M lung 104% | HOP-62 NSCLC 105% | NCI-H460 lung 112% | HOP-92 NSCLC 113% | A549/ATCC NSCLC 109% | 786-0 renal 123% | COLO 205 colon 107%

Nc1ccc(N=Nc2ccccc2)cc1[N+](=O)[O-]
inactive: NCI-H23 lung 90.7% | NCI-H226 lung 86% | NCI-H322M lung 80.5% | HOP-62 NSCLC 91.9% | NCI-H460 lung 100% | HOP-92 NSCLC 91.7% | A549/ATCC NSCLC 85.9% | 786-0 renal 107% | COLO 205 colon 95%

O=C1N=C(N2CCOCC2)S/C1=C\c1cn(-c2ccccc2)nc1-c1ccccc1
inactive: NCI-H23 lung 95.2% | NCI-H226 lung 78.8% | NCI-H322M lung 73.3% | HOP-62 NSCLC 68.5% | NCI-H460 lung 67.3% | HOP-92 NSCLC 94.6% | A549/ATCC NSCLC 94.8% | 786-0 renal 25.6% | COLO 205 colon 122%

CCOC(=O)C(Br)=P(c1ccccc1)(c1ccccc1)c1ccccc1
inactive: NCI-H23 lung 109% | NCI-H226 lung 104% | NCI-H322M lung 99.4% | HOP-62 NSCLC 114% | NCI-H460 lung 116% | HOP-92 NSCLC 101% | A549/ATCC NSCLC 106% | 786-0 renal 103% | COLO 205 colon 103%

Nc1ccc2c(c1)C(=O)c1cc(Cl)c(Cl)cc1-2
inactive: NCI-H23 lung 88.8% | NCI-H226 lung 83.1% | NCI-H322M lung 117% | HOP-62 NSCLC 94.2% | NCI-H460 lung 105% | HOP-92 NSCLC 72.2% | A549/ATCC NSCLC 90.7% | 786-0 renal 91.4% | COLO 205 colon 83.5%
